What all share (assay): NCI-60 one-dose screen, 48 h (100 = growth as untreated, 0 = no growth, -100 = all killed)
Common to all, as to conditions: 10 µM unless noted

The subject of test [1] is NCI-H23 lung.
The test system of test [2] is NCI-H226 lung.
For test [3], the system named is NCI-H322M lung.
The subject of test [4] is HOP-62 NSCLC.
Test [5] deals with NCI-H460 lung.
The subject of test [6] is HOP-92 NSCLC.
Test [7] deals with NCI-H522 lung.
In test [8] the test system is A549/ATCC NSCLC.
Test [9] deals with 786-0 renal.
The subject of test [10] is COLO 205 colon.
For test [11], the system named is DU-145 prostate.
Test [12] concerns K-562 leukemia.
In test [13] the test system is MALME-3M melanoma.
Test [14] has as its system MDA-MB-231 breast.
For test [15], the system named is RXF 393 renal.
Test [16] concerns SF-268 CNS.
Test [17] relates to SF-295 CNS.
For test [18], the system named is SF-539 CNS.
The test system of test [19] is UACC-257 melanoma.
For test [20], the system named is M14 melanoma.

The structures appear in SMILES notation. Values joined by “and” are separate entries in the source; they are usually repeats but may differ in a detail not shown here. Equal entries are not always repeated. This is part of a sample that, as a whole, favours compounds with a hit. Of some 83,000 tested, about 20% had one in any assay.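 In brief: 96-well plates, 48 h treatment, single concentration, percent growth endpoint.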 Active and inactive are the calls of the source. The calls were made as follows: active = growth percent below 10; inactive = the rest.

As for `Cc1[nH]nc2ccc3nc(-c4cn[nH]c4C(F)(F)F)c4c(c3c12)CCCC4`, the growth in [1] was -8.3% (active); in [2] it was -5.98% (active); in test [3], 2.15% (active); in [4], 5.21% (active); in test [5] it was 1.29% (active); in test [6], -18.3% (active). Besides, the growth in test [7] is -54% (active); in [8], -2.97% (active); in [9], -21.2% (active); in [10] it was -18.6% (active); in [11], 5.72% (active); in [12] it was 14.9% (inactive). Besides, the growth in [13] is -24% (active); in [14], -14.8% (active); in [15], -79.6% (active); in [16], 18% (inactive); in test [17], -12.9% (active); in [18], -67.2% (active). In addition, the results for the growth in test [19] and in test [20] were 17.8% (inactive) and 3.29% (active), respectively.
Turning to `O=C(CSc1nnc(-c2ccc(-c3nc4ccccc4[nH]3)cc2)o1)Nc1ccc(Cl)cc1`, the growth in test [1] is -6.9% (active); in test [2], 40.3% (inactive); in test [3], 61.5% (inactive); in test [4] it was 0.484% (active); in [5] it was -65.4% (active); in [6] it was -5.87% (active). The growth was 0.5% (active) in test [7]; 1.88% (active) in test [8]; -37.8% (active) in [9]; 61.7% (inactive) in test [10]; 13.1% (inactive) in [11]; 10.7% (inactive) in [12]. Moreover, the growth is 29.1% (inactive) in test [13]; -24.9% (active) in test [14]; -61.7% (active) in test [15]; 38.5% (inactive) in [16]; 39% (inactive) in test [17]; -94.2% (active) in [18]. Besides, the growth was 48.9% (inactive) in test [19] and -0.25% (active) in [20].
In the case of `COc1ccc(N=Nc2c(N)nn3c(N)c(C#N)c(-c4ccc(C)cc4)nc23)cc1`, the growth in test [1] is 62.9% (inactive); in [2] it was 54.7% (inactive); in test [3] it was 78.7% (inactive); in test [4], 63.6% (inactive); in test [5] it was 26.6% (inactive); in test [6], 19.4% (inactive). Moreover, the growth in test [7] is 48.9% (inactive); in test [9] it was 80.9% (inactive); in test [10], 85.6% (inactive); in [11], 42.2% (inactive); in test [12], 36.1% (inactive); in test [13], 93.7% (inactive). The growth in test [14] was 42.4% (inactive); in test [15], 65.1% (inactive); in test [16] it was 67.5% (inactive); in [17], 58.1% (inactive); in test [18] it was 52.4% (inactive); in test [19], 92.7% (inactive). In addition, the growth in [20] was 61.6% (inactive).
As for `O=C(CCl)Nc1ccc(C(=O)/C=C/c2cc3ccccc3nc2Cl)cc1`, the growth in [1] was -83.6% (active) and 34.9% (inactive); in test [2] it was 12.4% (inactive) and 14.5% (inactive); in test [3] it was 22.4% (inactive) and 45.1% (inactive); in test [4] it was -8.06% (active) and 37.4% (inactive); in [5] it was -53.6% (active) and 19.5% (inactive); in test [6] it was 46.9% (inactive) and 65.3% (inactive). For the same molecule, the growth in test [7] is -62.9% (active) and 76.9% (inactive); in [8], 72.4% (inactive) and 60.8% (inactive); in test [9] it was -41.7% (active) and 23.9% (inactive); in test [10], -64.4% (active) and 72.4% (inactive); in [11] it was -84.1% (active) and 46.7% (inactive); in test [12] it was -59.7% (active) and 28.6% (inactive). The growth in [13] was -87.2% (active) and 48.9% (inactive); in test [14], -91.6% (active) and 63.6% (inactive); in test [15], -85.3% (active) and 36.2% (inactive); in [16], -15.5% (active) and 29.3% (inactive); in test [17], -25.5% (active) and 42.3% (inactive); in test [18], -99.1% (active) and 13.3% (inactive). Further, the growth is 24.4% (inactive) and 58.7% (inactive) in test [19]; -62.3% (active) and 42.9% (inactive) in test [20].
Regarding `CCOC(=O)/C(F)=C/C1CC1CCc1ccc(OCC)cc1` (stereo not drawn), the growth was 87.3% (inactive) in test [1]; 86.8% (inactive) in [2]; 82.5% (inactive) in [3]; 124% (inactive) in test [4]; 59.2% (inactive) in test [5]; 91.7% (inactive) in test [6]. The growth in [7] was 97.5% (inactive); in test [9] it was 105% (inactive); in test [10] it was 41.8% (inactive); in test [11], 50.5% (inactive); in test [12], 98.3% (inactive); in test [13] it was 89.9% (inactive). In addition, the growth in test [14] is 97.4% (inactive); in test [15], 96.2% (inactive); in [16], 90.5% (inactive); in test [17], 91.1% (inactive); in test [18], 93% (inactive); in [19], 105% (inactive). For the same molecule, the growth in test [20] was 105% (inactive).
As for `Cc1ccc(Cl)cc1NC(=O)Nc1nc2ccc([N+](=O)[O-])cc2s1`, the growth in test [1] is -28.6% (active); in test [2] it was -9.03% (active); in [3], -6.17% (active); in test [4], -68.1% (active); in test [5], -41.5% (active); in test [6], -28.6% (active). In addition, the growth is -36.8% (active) in [7]; -25.8% (active) in test [8]; -27.9% (active) in test [9]; -87.9% (active) in test [10]; 18.6% (inactive) in [11]; 1.86% (active) in test [12]. The growth in [13] was -24.4% (active); in [14], -42.2% (active); in test [15], -22.7% (active); in test [16], 27.5% (inactive); in [17] it was -45.4% (active); in test [18], -33.9% (active). The growth was -20.9% (active) in test [19] and -33.5% (active) in test [20].
`c1n[nH]cc1-c1nc2ccc3[nH]ncc3c2c2c1CC1(CCOCC1)CC2`: the growth was 44.2% (inactive) in test [1]; 27.3% (inactive) in test [2]; 48.6% (inactive) in [3]; 55.5% (inactive) in [4]; 29.4% (inactive) in test [5]; 70.7% (inactive) in [6]. Also, the growth in test [7] was 7.31% (active); in [8], 44.7% (inactive); in test [9], 48.2% (inactive); in test [10] it was 30.3% (inactive); in test [11], 41.6% (inactive); in [12], 39.5% (inactive). Also, the growth in test [13] was 22.6% (inactive); in test [14] it was 59.4% (inactive); in [15], -15.8% (active); in test [16], 34.4% (inactive); in test [17], 65.8% (inactive); in [18] it was 26.6% (inactive). The growth in [19] was 53% (inactive); in [20] it was 23.9% (inactive).

The values are drawn from PubChem BioAssay (NCI).
